PubChem BioAssay (Tox21)
Where “and” joins values, the source holds several entries; their conditions need not be identical. Equal values may be shown once. Records with an inconclusive call do not appear. Calls of active or inactive are those of the source. The call rests on the fitted dose curve; in most records, active means well fitted cell-killing curve with a large enough effect in the repeat runs; inconclusive means weak or mixed curves, or effect the other way; inactive means flat fitted curve, though single readings scatter.
On the % scale 0 is the no-effect control and ±100 the full control effect; potency means the concentration at half of the fitted maximal effect.

Test: qHTS assay to identify small molecule agonists of the estrogen receptor beta (ER-beta) signaling pathway - cell viability counter screen (AID 1259380); further: nearly all actives have a fitted effect of over 30% in size
Settings: ER-beta-bla HEK293T viability, CellTiter-Glo luminescence, 16 h; series mostly up to 92.4 µM; activity change, negative = cytotoxicity: at the top concentration
Description: National Center for Advancing Translational Sciences [NCATS]
NIH Chemical Genomics Center [NCGC]
U.S. Environmental Protection Agency [EPA]
National Institutes of Environmental Health Sciences [NIEHS]
National Toxicology Program [NTP]
U.S. Food and Drug Administration [FDA]
Estrogen receptor (ER), a nuclear hormone receptor, plays an important role in development, metabolic homeostasis and reproduction. Two subtypes of ER, ER-alpha and ER-beta, have similar expression patterns with some uniqueness in both types. Endocrine disrupting chemicals (EDCs) and their interactions with steroid hormone receptors like ER causes disruption of normal endocrine function. To identify the compounds that activate ER signaling, an ER beta-UAS-bla GripTite cell line (Life Technologies, Madison, WI, USA) containing a beta-lactamase reporter gene under the control of an UAS response element was used to screen Tox21 10K compound library. The cytotoxicity of the Tox21 compound library against the ER-beta-bla cell line was tested in parallel by measuring the cell viability using CellTiter-Glo assay in the same wells.
Tox21 Assay Protocol Summary:
ER-beta-UAS-bla HEK293T cells were dispensed at 2,000 cells/5 uL of assay medium containing 2% charcoal stripped FBS per well into black wall/clear-bottom 1536-well plates using a Multidrop Combi (ThermoFisher Scientific, Waltham, MA) dispenser. After the assay plates were incubated at a 37C and 5% CO2 for 6 hr, 23 nL of compounds dissolved in DMSO, positive controls or DMSO only was transferred to the assay plate by a Pintool station (Kalypsys, San Diego, CA). The plates were incubated at 37C and 5% CO2 for 16 hr. Then 1 uL of LiveBLAzerTM B/G FRET substrate was added using a BioRAPTR FRD (Flying Reagent Dispenser, Aurora Discovery, San Diego, CA) and then the plates were incubated at room temperature for 2 hours, and fluorescence intensity was measured by an Envision plate reader (PerkinElmer, Shelton, CT). For cell viability readout that measures cytotoxicity, 4 uL/well of CellTiter-Glo reagent was added into the assay plates using a FRD. After 30 min incubation at room temperature, the luminescence intensity in the plates was measured using a ViewLux (PerkinElmer) plate reader.
For `Nc1ccc([N+](=O)[O-])cc1Cl`, the “activity change, negative = cytotoxicity” value was -2.67% (inactive). In the case of `N#CCCSCCC#N`, the “activity change, negative = cytotoxicity” value is reported as -0.987% (inactive). With `CN(C)C1CSSSC1` the “activity change, negative = cytotoxicity” value was -1.1% (inactive). For `NNC(=O)c1ccccc1`, the “activity change, negative = cytotoxicity” value was 0.81% (inactive). For `Cl/C=C\CCl`, the “activity change, negative = cytotoxicity” value was -1.53% (inactive). With `Clc1ccc(CO/N=C(\Cn2ccnc2)c2ccc(Cl)cc2Cl)c(Cl)c1` the Potency was 29.8 µM (active). For `COCC(=O)N(c1c(C)cccc1C)[C@H](C)C(=O)OC`, the “activity change, negative = cytotoxicity” value was 3.57% (inactive). For `S=C(SSC(=S)N1CCCCC1)N1CCCCC1`, the Potency was 0.188 µM (active). With `O=c1oc2ccccc2c(O)c1Cc1c(O)c2ccccc2oc1=O` the Potency was 5.31 µM (active). In the case of `ClCCN1CCOCC1`, the “activity change, negative = cytotoxicity” value is reported as -0.533% (inactive). For `O=C(O)C1C2CCC(O2)C1C(=O)O` (stereo not given), the Potency was “inactive”. For `Cc1ccc(OP(=O)(Oc2ccccc2)Oc2ccccc2)cc1`, the Potency was 31.1 µM (active). With `N#Cc1c(-c2ccc(Cl)cc2)[nH]c(C(F)(F)F)c1Br` the Potency was 24.3 µM (active). In the case of `CCCCOP(=O)(CCCC)OCCCC`, the “activity change, negative = cytotoxicity” value is reported as -10.7% (inactive). With `O=C(CCl)C(Cl)Cl` the Potency was 9.78 µM (active). In the case of `COc1ccc(OC)c(C=O)c1`, the “activity change, negative = cytotoxicity” value is reported as -2.74% (inactive). With `Cc1cc(C)c(C2=C(OC(=O)CC(C)(C)C)C3(CCCC3)OC2=O)c(C)c1` the “activity change, negative = cytotoxicity” value was 1.63% (inactive). For `CCC(C)c1cc(C(C)(C)C)cc(-n2nc3ccccc3n2)c1O` (stereo not given), the “activity change, negative = cytotoxicity” value was -14.6% [at 42.5 µM] (inactive). With `CCCCN(CCCC)C(=S)[S-].CCCCN(CCCC)C(=S)[S-].[Zn+2]` the Potency was 13.7 µM (active). In the case of `ClC1=C(Cl)[C@]2(Cl)[C@@H]3[C@@H](Cl)[C@H](Cl)C[C@@H]3[C@@]1(Cl)C2(Cl)Cl`, the “activity change, negative = cytotoxicity” value is reported as -5.54% (inactive). For `CC(=O)[O-].[Tl+]`, the Potency was 2.75 µM (active). With `CC(C)OC(=S)S` the “activity change, negative = cytotoxicity” value was -25.2% (inactive). In the case of `CC(O)C#N` (stereo not given), the “activity change, negative = cytotoxicity” value is reported as 1.29% (inactive). For `CN(C)CCc1c[nH]c2cccc(O)c12`, the “activity change, negative = cytotoxicity” value was 0.767% (inactive). In the case of `CCCCCCCCCCCCBr`, the Potency is reported as 43.3 µM (active). With `CC(C)N1C(=O)N(c2ccccc2)CSC1=NC(C)(C)C` the Potency was 54.5 µM (active). For `OC(Cc1ccccc1Cl)(Cn1cncn1)C1(Cl)CC1` (stereo not given), the “activity change, negative = cytotoxicity” value was -8% (inactive). With `O=[N+]([O-])c1cc([N+](=O)[O-])c2ccccc2c1` the “activity change, negative = cytotoxicity” value was -7.5% (inactive). For `COc1cccc2c1C(=O)c1c(O)c3c(c(O)c1C2=O)C[C@@](O)(C(=O)CO)CC3OC1CC(N2CCOC(OC)C2)C(O)C(C)O1` (stereo not given in full), the “activity change, negative = cytotoxicity” value was -4.03% [at 42.5 µM] (inactive). With `O=[N+]([O-])c1ccc2ccc3cccc4ccc1c2c34` the Potency was 30.6 µM (active). For `[Cl][Sn]([c]1ccccc1)([c]1ccccc1)[c]1ccccc1`, the Potency was 0.82 µM (active). With `CN(C)C(=S)S` the Potency was 5.56 µM (active) and 1.21 µM (active) and 12.2 µM (active). In the case of `Cc1cc(Cl)ccc1O[C@H](C)C(=O)O`, the “activity change, negative = cytotoxicity” value is reported as -1.92% (inactive). With `Cc1cc(C)cc(OP(=O)(Oc2cc(C)cc(C)c2)Oc2cc(C)cc(C)c2)c1` the “activity change, negative = cytotoxicity” value was -3.42% (inactive). In the case of `[Cd+2].[Cl-].[Cl-]`, the Potency is reported as 69.1 µM (active) and 68.6 µM (active). For `ClC(Cl)=C(Cl)Cl`, the “activity change, negative = cytotoxicity” value was 7.9% (inactive). For `Cc1c(Cl)c(=O)oc2cc(OP(=O)(OCCCl)OCCCl)ccc12`, the “activity change, negative = cytotoxicity” value was -12.7% [at 42.5 µM] (inactive). With `Nc1ccccc1C(=O)OC/C=C/c1ccccc1` the Potency was 21.7 µM (active). For `Oc1cc(Cl)c(Cl)c(Cl)c1`, the Potency was 25.9 µM (active). With `CC(C)C1CCC(Cc2ccc(Cl)cc2)C1(O)Cn1cncn1` (stereo not given) the Potency was 67.9 µM (active).
